Results published in PubChem BioAssay (EPA / NIEHS).
Active and inactive are the calls of the source. The calls were made as follows: active = hit-call score of the fitted dose curve at least 0.9, where 1 is the maximum; inactive = score below 0.9.

Legend:
[1] = biological target: Transcription factor E2F1 (Homo sapiens) (UniProt Q01094); test: ATG_E2F_CIS: Attagene CIS-FACTORIAL HepG2 Assay for human E2F Transcription Factor 1 (AID 2282935); settings: HepG2 Attagene cis-reporter, E2F reporter RNA transcripts; actives raise or lower the signal
Sequence of Transcription factor E2F1 (Homo sapiens) (Q01094 whole entry, looked up): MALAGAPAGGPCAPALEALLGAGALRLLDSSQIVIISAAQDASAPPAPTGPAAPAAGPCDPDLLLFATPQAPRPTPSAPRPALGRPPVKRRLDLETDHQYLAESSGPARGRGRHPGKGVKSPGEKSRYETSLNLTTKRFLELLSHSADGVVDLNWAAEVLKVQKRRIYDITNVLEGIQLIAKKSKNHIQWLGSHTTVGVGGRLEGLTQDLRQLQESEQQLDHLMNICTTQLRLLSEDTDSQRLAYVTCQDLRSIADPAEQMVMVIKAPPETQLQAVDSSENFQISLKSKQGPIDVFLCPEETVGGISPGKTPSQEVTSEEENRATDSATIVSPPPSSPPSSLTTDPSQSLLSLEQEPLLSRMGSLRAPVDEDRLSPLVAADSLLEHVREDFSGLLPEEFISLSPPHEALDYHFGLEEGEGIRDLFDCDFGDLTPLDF
Outline: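 Gain or loss of reporter transcript, fitted against DMSO, reflects E2F1-driven transcription. Transiently transfected HepG2 dosed 24 h before RNA isolation. Quantified by fluorescent RT-PCR products separated by capillary electrophoresis.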

[2] = ATG_E_Box_CIS: Attagene CIS-FACTORIAL HepG2 Assay for human Enhancer Box (E-box) (AID 2282936); settings: HepG2 E-box cis-reporter transcription, actives raise or lower the signal
Outline: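 E-box-driven reporter transcripts measured in transiently transfected HepG2 after 24 h exposure: RNA reverse-transcribed, PCR-amplified, fluorescently labelled, digested and resolved by capillary electrophoresis. Gain or loss relative to DMSO.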

[3] = ATG_M_61_CIS: Attagene CIS-FACTORIAL HepG2 Assay for M61 Transcription Factor (Internal Marker) (AID 2282937); settings: HepG2 Attagene CIS-FACTORIAL M61 internal marker reporter; actives raise or lower the signal
Outline: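 HepG2 cells transiently transfected with cis-element-driven multiple reporter transcription units, dosed for 24 h. Reporter mRNA measured by RT-PCR, 6-FAM primer-extension labelling, HpaI digestion and capillary electrophoresis; bidirectional fit versus DMSO baseline.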

[4] = ATG_EGR_CIS: Attagene CIS-FACTORIAL HepG2 Assay for human Early Growth Response 1 (EGR1) (AID 2282938); settings: HepG2 Attagene CIS-FACTORIAL EGR reporter mRNA; actives raise or lower the signal
Outline: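 HepG2 cells transiently transfected with cis-promoter-driven multiplexed reporter transcription units; reporter mRNA measured 24 h after compound dosing by RT-PCR, 6-FAM primer extension, HpaI digestion and capillary electrophoresis. Bidirectional fit versus DMSO baseline.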

[5] = ATG_M_19_CIS: Attagene CIS-FACTORIAL HepG2 Assay for M19 Transcription Factor (Internal Marker) (AID 2282939); settings: HepG2 Attagene CIS-FACTORIAL M19 internal marker reporter; actives raise or lower the signal
Outline: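 Chemical-treated HepG2 (24 h) with MRTU constructs; reporter transcripts detected by fluorescent RT-PCR fragment analysis on capillary electrophoresis. Internal background marker, DMSO as baseline.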

[6] = ATG_ERE_CIS: Attagene CIS-FACTORIAL HepG2 Assay for Estrogen Response Element (ERE) (AID 2282940); settings: HepG2 ERE cis-reporter, Attagene RNA transcript; actives raise or lower the signal
Outline: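 Human liver cells (HepG2) bearing transiently transfected, promoter-regulated reporter units were exposed 24 h. Reporter mRNA induction was detected by capillary electrophoresis of labelled RT-PCR products and fitted bidirectionally to DMSO.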

[7] = biological target: Hepatocyte nuclear factor 3-beta (Homo sapiens) (UniProt Q9Y261); test: ATG_FoxA2_CIS: Attagene CIS-FACTORIAL HepG2 Assay for human Forkhead box A2 (FOXA2) (AID 2282942); settings: HepG2 cis-reporter transcription factor activity, 24 h; actives raise or lower the signal
Sequence of Hepatocyte nuclear factor 3-beta (Homo sapiens) (Q9Y261 whole entry, looked up): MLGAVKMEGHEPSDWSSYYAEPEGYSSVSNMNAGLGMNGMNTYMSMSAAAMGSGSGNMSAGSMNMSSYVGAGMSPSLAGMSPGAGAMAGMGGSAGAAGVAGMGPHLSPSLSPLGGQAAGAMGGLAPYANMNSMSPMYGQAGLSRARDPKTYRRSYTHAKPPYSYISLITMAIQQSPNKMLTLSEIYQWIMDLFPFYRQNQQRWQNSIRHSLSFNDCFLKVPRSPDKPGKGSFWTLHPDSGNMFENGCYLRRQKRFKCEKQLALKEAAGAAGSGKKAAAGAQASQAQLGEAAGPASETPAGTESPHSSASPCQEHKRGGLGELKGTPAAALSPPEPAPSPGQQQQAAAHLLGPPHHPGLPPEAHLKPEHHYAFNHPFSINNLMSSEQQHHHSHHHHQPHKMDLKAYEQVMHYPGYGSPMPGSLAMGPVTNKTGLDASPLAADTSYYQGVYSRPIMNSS
Outline: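 HepG2 cells transiently transfected with multiple cis-regulated reporter transcription units, dosed for 24 h. Reporter mRNA measured by RT-PCR, 6-FAM labelling, HpaI digestion and capillary electrophoresis; bidirectional fitting against DMSO baseline.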

[8] = ATG_FoxO_CIS: Attagene CIS-FACTORIAL HepG2 Assay for human Forkhead box O (FoxO) (AID 2282943); settings: HepG2 Attagene cis-reporter, FoxO element, mRNA; actives raise or lower the signal
Outline: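 Human hepatoma HepG2 cells carry transiently introduced reporter transcription units controlled by cis promoter elements. Chemical treatment lasted 24 h, and mRNA signal was compared with DMSO.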

[9] = ATG_GATA_CIS: Attagene CIS-FACTORIAL HepG2 Assay for human GATA Binding Protein (AID 2282944); settings: HepG2 GATA cis-element reporter, Attagene multiplex mRNA; actives raise or lower the signal
Outline: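 Transfected cis-reporter HepG2 cells were treated with chemicals for 24 hours. Total RNA was then converted to cDNA, amplified with reporter-specific primers and analysed by fluorescent capillary electrophoresis, using DMSO-treated wells as baseline.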

[10] = ATG_GLI_CIS: Attagene CIS-FACTORIAL HepG2 Assay for human Zinc Finger Protein GLI1 (AID 2282945); settings: HepG2, Attagene cis-factorial reporter mRNA, GLI element; actives raise or lower the signal
Outline: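 Bidirectional curve fits relative to DMSO, using reporter mRNA levels from RT-PCR plus capillary electrophoresis. Cells were HepG2 transiently carrying cis-regulated reporter constructs, harvested 24 h after dosing.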

[11] = biological target: Bile acid receptor (Homo sapiens) (UniProt Q96RI1); test: ATG_IR1_CIS: Attagene CIS-FACTORIAL HepG2 Assay for human Nuclear Receptor Subfamily 1 Group H Member 4 (NR1H4), IR1 submotif (AID 2282946); settings: IR1 reporter transcription, actives raise or lower the signal
Sequence of Bile acid receptor (Homo sapiens) (Q96RI1 whole entry, looked up): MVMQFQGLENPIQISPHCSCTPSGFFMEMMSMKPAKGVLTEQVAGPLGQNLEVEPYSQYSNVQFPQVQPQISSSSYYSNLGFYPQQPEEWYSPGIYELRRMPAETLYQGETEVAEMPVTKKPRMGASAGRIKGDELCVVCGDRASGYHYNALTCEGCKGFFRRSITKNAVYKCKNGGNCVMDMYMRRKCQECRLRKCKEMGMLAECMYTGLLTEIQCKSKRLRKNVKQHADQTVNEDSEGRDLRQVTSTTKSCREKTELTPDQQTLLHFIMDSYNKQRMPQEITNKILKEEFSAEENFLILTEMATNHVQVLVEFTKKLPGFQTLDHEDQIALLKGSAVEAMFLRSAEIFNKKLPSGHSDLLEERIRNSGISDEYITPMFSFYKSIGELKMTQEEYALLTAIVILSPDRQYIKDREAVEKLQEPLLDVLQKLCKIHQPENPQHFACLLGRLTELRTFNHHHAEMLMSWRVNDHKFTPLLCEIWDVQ
Outline: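 HepG2 cells transiently transfected with multiplexed cis-element reporter units read endogenous transcription factor activity. After 24 h compound exposure, reporter mRNA was quantified by RT-PCR, fluorescent labelling, HpaI digestion and capillary electrophoresis; bidirectional fitting versus DMSO baseline.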

[12] = ATG_GRE_CIS: Attagene CIS-FACTORIAL HepG2 Assay for human Glucocorticoid Response Elements (GRE) (AID 2282947); settings: HepG2 GRE cis-reporter, Attagene multiplex mRNA; actives raise or lower the signal
Outline: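 Reporter transcripts read by RT-PCR with capillary electrophoresis fluorescence after a 24 h chemical exposure of HepG2 cells transiently transfected with multiple cis-element reporter units. Gain or loss fitted against DMSO.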

[13] = ATG_ISRE_CIS: Attagene CIS-FACTORIAL HepG2 Assay for human Interferon Regulatory Factor 1 (IRF1) binding to an Interferon-Stimulated Response Element (ISRE) (AID 2282948); settings: HepG2 ISRE cis-reporter (Attagene), mRNA transcription readout; actives raise or lower the signal
Outline: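 Multiplexed mRNA reporter readout in human liver HepG2 cells: cis-element-driven reporters transfected, compound added for 24 h, transcripts amplified, fluorescently labelled and sized by capillary electrophoresis; curve fitting bidirectional against DMSO.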

[14] = ATG_M_32_CIS: Attagene CIS-FACTORIAL HepG2 Assay for M32 Transcription Factor (Internal Marker) (AID 2282949); settings: HepG2 Attagene cis-factorial M32 reporter, mRNA; actives raise or lower the signal;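 also: background control marker of the multiplexed CIS panel rather than a real target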
Outline: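 HepG2 transfectants (cis-regulated reporter transcription units) dosed 24 h. Reporter mRNA by RT-PCR plus CE, analysed as gain or loss relative to DMSO.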

[15] = biological target: Hypoxia-inducible factor 1-alpha (Homo sapiens) (UniProt Q16665); test: ATG_HIF1a_CIS: Attagene CIS-FACTORIAL HepG2 Assay for human Hypoxia Inducible Factor 1 (HIF1A) (AID 2282951); settings: HepG2 Attagene cis-factorial HIF1a reporter transcription; actives raise or lower the signal
Sequence of Hypoxia-inducible factor 1-alpha (Homo sapiens) (Q16665 whole entry, looked up): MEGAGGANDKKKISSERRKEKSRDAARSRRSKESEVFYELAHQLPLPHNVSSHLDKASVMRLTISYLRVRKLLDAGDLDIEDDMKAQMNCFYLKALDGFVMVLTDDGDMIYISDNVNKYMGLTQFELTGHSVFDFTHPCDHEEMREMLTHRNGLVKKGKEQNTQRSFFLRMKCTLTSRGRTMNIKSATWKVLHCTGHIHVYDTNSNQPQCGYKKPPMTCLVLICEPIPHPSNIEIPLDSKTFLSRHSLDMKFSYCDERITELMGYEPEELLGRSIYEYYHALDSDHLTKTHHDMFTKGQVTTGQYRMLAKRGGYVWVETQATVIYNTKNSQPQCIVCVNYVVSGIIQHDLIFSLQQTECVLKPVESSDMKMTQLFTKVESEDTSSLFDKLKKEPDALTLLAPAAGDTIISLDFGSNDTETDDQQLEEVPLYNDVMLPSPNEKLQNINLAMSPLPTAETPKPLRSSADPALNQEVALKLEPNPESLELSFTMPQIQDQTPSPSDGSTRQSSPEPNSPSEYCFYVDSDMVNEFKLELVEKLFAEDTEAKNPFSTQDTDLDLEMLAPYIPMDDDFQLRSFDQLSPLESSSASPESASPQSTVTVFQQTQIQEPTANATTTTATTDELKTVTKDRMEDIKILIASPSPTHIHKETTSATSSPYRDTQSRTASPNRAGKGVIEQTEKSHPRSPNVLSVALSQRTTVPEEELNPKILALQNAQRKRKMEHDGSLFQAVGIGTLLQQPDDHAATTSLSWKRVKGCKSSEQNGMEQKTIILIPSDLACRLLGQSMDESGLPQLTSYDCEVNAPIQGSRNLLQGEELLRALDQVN
Outline: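 HepG2 cells transiently transfected with multiplexed cis-promoter reporter units; reporter mRNA read 24 h after dosing by RT-PCR, 6-FAM primer-extension labelling, HpaI digestion and capillary electrophoresis. Bidirectional fit versus DMSO baseline.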

[16] = biological target: Heat shock factor protein 1 (Homo sapiens) (UniProt Q00613); test: ATG_HSE_CIS: Attagene CIS-FACTORIAL HepG2 Assay for human Heat Shock Transcription Factor 1 (HSE) (AID 2282953); settings: HepG2 HSE cis-reporter, Attagene RNA transcription; actives raise or lower the signal
Sequence of Heat shock factor protein 1 (Homo sapiens) (Q00613 whole entry, looked up): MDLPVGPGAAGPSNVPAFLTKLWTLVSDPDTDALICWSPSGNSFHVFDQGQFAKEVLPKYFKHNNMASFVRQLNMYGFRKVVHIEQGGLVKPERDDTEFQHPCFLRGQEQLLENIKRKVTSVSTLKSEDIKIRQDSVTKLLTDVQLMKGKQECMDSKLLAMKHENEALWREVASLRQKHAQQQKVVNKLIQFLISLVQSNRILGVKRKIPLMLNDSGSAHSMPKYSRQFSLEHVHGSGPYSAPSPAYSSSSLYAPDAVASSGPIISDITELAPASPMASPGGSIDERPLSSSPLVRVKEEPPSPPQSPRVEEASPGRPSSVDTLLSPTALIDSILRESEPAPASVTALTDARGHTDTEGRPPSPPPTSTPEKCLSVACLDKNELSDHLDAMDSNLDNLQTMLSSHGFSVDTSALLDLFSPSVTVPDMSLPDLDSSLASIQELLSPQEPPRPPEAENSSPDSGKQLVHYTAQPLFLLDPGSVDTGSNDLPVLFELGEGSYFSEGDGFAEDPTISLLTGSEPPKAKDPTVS
Outline: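 Liver-derived HepG2 cells carry transiently introduced multiple reporter units governed by cis promoters. Reporter RNA measured 24 h post-dose through reverse transcription, PCR amplification, fluorescent labelling and capillary electrophoresis, normalised to DMSO.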

[17] = ATG_MRE_CIS: Attagene CIS-FACTORIAL HepG2 Assay for human Metal Responsive Element (MRE) (AID 2282954); settings: HepG2 MRE cis-reporter transcription, Attagene multiplex; actives raise or lower the signal
Outline: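 Endogenous MRE-dependent transcription read as reporter mRNA in transiently transfected human HepG2 cells at 24 h. RNA reverse-transcribed, PCR-amplified, labelled and resolved by capillary electrophoresis; gain or loss relative to DMSO.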

[18] = ATG_M_06_CIS: Attagene CIS-FACTORIAL HepG2 Assay for M06 Transcription Factor (Internal Marker) (AID 2282950); settings: HepG2 Attagene CIS-FACTORIAL M06 internal marker reporter; actives raise or lower the signal
Outline: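 Cells (HepG2, transiently carrying cis-driven reporter units) receive chemical for 24 h before RNA isolation. Reporter cDNA is PCR-amplified, FAM-labelled by primer extension, HpaI-digested and sized on a capillary analyser.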

[19] = biological target: Hepatocyte nuclear factor 6 (Homo sapiens) (UniProt Q9UBC0); test: ATG_HNF6_CIS: Attagene CIS-FACTORIAL HepG2 Assay for human Hepatocyte Nuclear Factor 6 (HNF6) (AID 2282952); settings: HepG2 Attagene cis-factorial HNF6 reporter transcription; actives raise or lower the signal
Sequence of Hepatocyte nuclear factor 6 (Homo sapiens) (Q9UBC0 whole entry, looked up, the tested form may be a part): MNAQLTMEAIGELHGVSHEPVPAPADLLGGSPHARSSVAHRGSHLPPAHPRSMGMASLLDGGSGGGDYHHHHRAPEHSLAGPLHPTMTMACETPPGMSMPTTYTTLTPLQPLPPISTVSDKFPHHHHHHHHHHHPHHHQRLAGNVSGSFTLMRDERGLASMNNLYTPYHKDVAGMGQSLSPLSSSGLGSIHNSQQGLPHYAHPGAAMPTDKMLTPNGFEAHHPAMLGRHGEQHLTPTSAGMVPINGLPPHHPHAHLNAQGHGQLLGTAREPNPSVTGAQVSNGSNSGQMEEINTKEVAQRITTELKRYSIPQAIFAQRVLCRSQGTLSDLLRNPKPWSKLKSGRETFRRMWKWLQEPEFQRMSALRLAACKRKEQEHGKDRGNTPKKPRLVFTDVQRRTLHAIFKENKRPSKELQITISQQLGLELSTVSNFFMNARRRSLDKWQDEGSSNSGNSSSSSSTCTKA
Outline: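 Twenty-four-hour chemical treatment of reporter-transfected HepG2 cells precedes RNA isolation, DNase-treated reverse transcription and PCR of reporter sequences. Labelled fragments are sized by capillary electrophoresis and fitted bidirectionally versus DMSO.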

Measured: AC50

C=C(C)CCCC
not listed: [18] | [19]
inactive: all other assays above

CCCCCCCCCCCCCCCCC
active: [6] 25.6 µM
inactive: all other assays above

CCN(CC)c1ccc(C=O)c(O)c1
active: [13] 75.4 µM | [17] 52.2 µM
not listed: [18] | [19]
inactive: all other assays above
